# High-throughput results from PubChem.
# APOBEC3G inh – inhibitors of human APOBEC3G DNA deaminase; inhibition, % at 20 µM; 330,000 compounds, 0.28% hits; recombinant A3G, ssDNA deamination FAM/TAMRA fluorescence; Q9HC16; AID 493012;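 active = inhibition of at least 40% at 20 µM, with no more than 30% in the related APOBEC3A deaminase screen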;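 note: plate controls were DMSO wells with A3G for no effect and wells lacking A3G enzyme for full effect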
# Target sequence (Q9HC16 whole entry, looked up): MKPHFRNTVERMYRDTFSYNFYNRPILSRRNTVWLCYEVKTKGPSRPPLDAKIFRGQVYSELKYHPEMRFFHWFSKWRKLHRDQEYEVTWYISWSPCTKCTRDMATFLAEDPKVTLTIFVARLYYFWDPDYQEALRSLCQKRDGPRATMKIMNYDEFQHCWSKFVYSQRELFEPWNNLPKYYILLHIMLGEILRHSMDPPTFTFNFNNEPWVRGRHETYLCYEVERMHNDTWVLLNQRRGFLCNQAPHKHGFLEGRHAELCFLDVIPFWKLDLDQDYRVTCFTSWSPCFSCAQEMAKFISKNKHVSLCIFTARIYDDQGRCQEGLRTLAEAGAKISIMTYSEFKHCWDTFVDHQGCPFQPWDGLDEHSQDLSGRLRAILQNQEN
# APOBEC3A inh – blocks human APOBEC3A ssDNA deamination. recombinant A3A, FAM/TAMRA ssDNA deamination fluorescence. 330,000 compounds, 0.41% hits. AID 493011. inhibition, % at 20 µM;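 active = at least 40% inhibition at 20 µM here, with at most 30% in a related deaminase screen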;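 note: plate controls were A3A with DMSO for no effect and wells lacking A3A enzyme for full effect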
# aDG glyco act – increases alpha dystroglycan glycosylation | Pro5-aDG cells, alpha-DG glycosylation AlphaScreen (IIH6); 0% Pro5, 100% B10-LARGE cell signal | activation, % at 10 µM | 360,000 compounds, 0.22% hits;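 active = activation of at least 8% versus controls, or a plate z-score of at least 8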;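 note: Pro5 are CHO cells carrying HIG-tagged alpha-DG that lacks glycosylation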
# ALR H2O2 inh – inhibitors of human sulfhydryl oxidase ALR. P55789. purified ALR, DTT oxidation, H2O2 HRP-luminol luminescence. inhibition, % (no concentration beside the values). 290,000 compounds, 3.8% hits. AID 485317;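 active = mean replicate inhibition above about 79%, with every replicate also reaching it, limit read from the data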
# Target sequence (P55789 whole entry, looked up): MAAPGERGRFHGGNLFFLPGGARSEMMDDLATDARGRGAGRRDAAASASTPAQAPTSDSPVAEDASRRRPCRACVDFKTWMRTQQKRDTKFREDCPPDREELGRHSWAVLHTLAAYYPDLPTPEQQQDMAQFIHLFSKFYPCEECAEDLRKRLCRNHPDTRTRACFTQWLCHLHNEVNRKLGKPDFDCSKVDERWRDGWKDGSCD
# PHOSPHO1 block – PHOSPHO1 (human) inhibition; recombinant PHOSPHO1, absorbance phosphatase assay; inhibition, % at 13.3 µM; 290,000 compounds, 1.1% hits; in the data active = inhibition above about 60%
# rCAG binder – binds r(CAG) RNA repeats. AID 651821. inhibition, % at 3 µM. 370,000 compounds, 1.3% hits. r(CAG) RNA repeat, TO-PRO-1 dye displacement fluorescence;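 active = inhibition above the plate cutoff, the mean of all test compounds on that plate plus 3 SD, cut at about 35% in these data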;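 note: 0% = DMSO alone and 100% = 100 µM mitoxantrone as full dye displacement; higher means more dye released from RNA so lower well fluorescence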
# A3A conf – confirmation of human APOBEC3A DNA deaminase inhibitors | shares compounds with APOBEC3A inh | recombinant A3A, ssDNA deaminase UDG fluorescence assay | inhibition, % at 20 µM | 1,400 compounds, 63% hits;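 active = inhibition reaching a set limit, 80% of the first screen's cutoff, at 20 µM in any replicate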;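 note: plate controls were DMSO wells with A3A for no effect and wells lacking A3A enzyme for full effect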
# UDG ctr A3A – UDG inhibition in APOBEC3A counter-screen; shares compounds with APOBEC3A inh; UDG counterscreen, FAM/TAMRA uracil oligo fluorescence; inhibition, % at 20 µM; 1,000 tested, under 10 active; AID 504714; call rule not given here
# The depositor's hits bear a star; · = no result given. This is a sample that favours compounds with a hit; in the whole collection about 5.4% have one here.
SMILES,APOBEC3G inh,APOBEC3A inh,aDG glyco act,ALR H2O2 inh,PHOSPHO1 block,rCAG binder,A3A conf,UDG ctr A3A
Nc1nnc(SCC(=O)N2CCN(Cc3ccccc3)CC2)s1,20,64*,0,-6,51,-1,24,·
COC(=O)c1c(Sc2ccccc2)c2ccccc2n1C,11,58*,0,3,·,2,82*,2
CC(C)CNS(=O)(=O)/C=C/c1ccccc1CCNC(=O)OC(C)(C)C,·,·,·,·,·,2,·,·
N#Cc1c(N)nc(N)nc1Nc1ccc(Br)cc1,-14,-4,0,·,46,-2,·,·
NC(=O)c1ccc(=O)n(Cc2ccc(F)c(F)c2)c1,-2,0,0,1,·,-1,·,·
CC(CCc1ccccc1)NC(=O)COC(=O)CC1CC2CCC1C2 (configuration not stated),-3,121*,0,-2,-19,-6,-6,-3
COC(=O)c1cc(NC(=O)Cc2cccs2)cc(C(=O)OC)c1,18,64*,0,-2,30,23,48*,·
CCC(=O)N(c1ccccc1)C1CCN(C(=O)C(Cc2ccccc2)NC(C)=O)CC1 (configuration not stated),·,·,·,·,·,-1,·,·
COc1ccc(/C=N/Nc2nnc(Cc3ccc(OC)c(OC)c3)c(=O)[nH]2)cc1OC,-5,0,0,0,-42,4,·,·
CC(=O)Nc1ccc(C=NNC(=O)c2ccc(NS(=O)(=O)c3cccs3)cc2)cc1,-2,2,0,1,·,12,·,·
O=C(O)C1CCCCC1C(=O)Nc1cccc(Br)c1 (configuration not stated),24,94*,0,·,·,8,91*,·
Cc1ccc(NC(=O)c2cc(NC(=O)C3CC=CCC3C(=O)O)ccc2N2CCOCC2)cc1 (configuration not stated),-5,-2,0,12,1,19,·,·
CCN1CCN(c2ccc(S(=O)(=O)N3CCCCC3)cc2NC(=O)c2ccc([N+](=O)[O-])o2)CC1,5,53*,6,-84,·,-3,33*,·
CCN1/C(=C/c2ccc3cccc(C)c3[n+]2CC)Sc2ccccc21,24,70*,2,10,-18,-52,85*,5
COc1ccc(OC)c(NC(=O)C2(C)CCN2Cc2ccccc2Cl)c1 (configuration not stated),·,·,0,·,·,3,·,·
O=C(COC(=O)c1nc(Cl)c(Cl)c(Cl)c1Cl)c1ccc[nH]1,13,45*,0,4,·,-1,4,·
CCN(C(=O)c1sc(N)c(C#N)c1C)C1CCCCC1,-3,-2,0,96*,-8,-4,·,·
C=CC(=O)NC1CCCCN(CC)C1=O (configuration not stated),·,·,·,·,·,15,·,·
O=C(NCc1ccccc1Br)c1cccc2c1C(=O)c1ccc(-c3ccc(OC(F)(F)F)cc3)cc1S2(=O)=O,-12,-2,0,5,·,·,·,·
Cc1ccc(/C=C/S(=O)(=O)NCC(=O)OCC(=O)Nc2c(F)cccc2F)cc1,11,55*,0,·,·,4,1,·
CC1CCCN(c2nc3ccccc3nc2C(C#N)C(=O)OC2CCCCC2)C1 (configuration not stated),-7,3,·,·,8,·,·,·
Cc1cc(/C=N/NC(=O)c2cccc(N(C)C)c2)c(C)n1-c1cc(C(=O)O)cc(C(=O)O)c1,25,66*,0,·,-1,·,65*,1
COCCCNC(=O)c1ccc2nc([C@@H]3O[C@H](CO)[C@H](O)[C@H](O)[C@H]3O)[nH]c2c1,·,·,0,·,·,-1,·,·
Cc1ccccc1C(=O)NC1CCCCN(C)C1=O (configuration not stated),·,·,·,·,·,0,·,·
COCCN1C(=O)C2=C(C1=O)C1N(C)c3ccccc3[C@@]13C[C@@H](CO)N(C(=O)CCC(=O)OC)C3=N2 (some centres not stated),·,·,·,·,·,3,·,·
SMILES,APOBEC3G inh,APOBEC3A inh,aDG glyco act,ALR H2O2 inh,PHOSPHO1 block,rCAG binder,A3A conf,UDG ctr A3A
C[N+](C)(C)CCOC(=O)C1(c2ccccc2)CCCC1,16,60*,0,-10,57,-3,76*,-2
O=C(NCC(c1cccs1)N1CCOCC1)c1cccc(S(=O)(=O)Nc2ccc(F)cc2)c1 (configuration not stated),·,·,0,·,·,8,·,·
O=C(CSc1n[nH]c(-c2ccncc2)n1)Nc1ccc(Cl)c(Cl)c1,15,59*,0,-1,-2,32,48*,6
CC(C)[C@H](NC(=O)c1ccco1)C(=O)OCc1cc(=O)n2c(n1)sc1ccccc12,17,63*,1,-1,11,19,39*,-2
COc1ccc(CSc2nnc(SCC(=O)Nc3ccccc3-c3ccccc3)s2)cc1,·,·,·,·,·,9,·,·
CCN1CCN(C(=O)c2ccc(Cl)c(S(=O)(=O)N3CCOCC3)c2)CC1,12,41*,0,-4,54,1,14*,2
CCOC(=O)c1ccc(NC(=O)CSc2nnc(-c3cccc(C)c3)n2C)cc1,·,·,·,·,·,1,·,·
CCOC(=O)CN1C(=O)[C@]2(OCCC=C[C@H]2C)c2c(Br)cccc21,·,·,·,·,·,0,·,·
CCN(CC)CCNC(=O)c1ccc(NC(=O)C2CC(=O)N(c3ccc4c(c3)OCCO4)C2)cc1 (configuration not stated),5,48*,0,-3,·,·,52*,-4
COc1cccc(CN2CCNC(=O)C2CC(=O)N(C)CC2CCOCC2)c1OC (configuration not stated),-7,-3,0,-10,11,-3,·,·
Cc1cccnc1NC(=O)CN1C(=O)COc2ccc(Cl)cc21,17,69*,0,·,·,-6,59*,-1
Cc1n[nH]c(C)c1SCC(=O)Nc1ccc(F)cc1,-9,-5,0,71,4,-1,·,·
Cc1ccc(OC(C)C(=O)Nc2ccc3c(c2)n(C)c(=O)n3C)c(C)c1 (configuration not stated),19,84*,0,34,-132,-2,29,·
O=C(c1ccccc1NS(=O)(=O)c1ccc(F)cc1)N1CCCCC1,-1,1,0,-1,·,2,·,·
CCOc1ccc(NC(=O)Cn2cncc2-c2ccc([N+](=O)[O-])cc2)cc1,·,·,0,-3,-11,11,·,·
C=CC#CC1(O)CC(C)[N+](C)(C)CC1C (configuration not stated),28,56*,0,-1,-144,-3,71*,-1
O=C(O)C(Cc1ccccc1)N1C(=O)c2ccccc2C1=O (configuration not stated),-1,2,0,·,7,1,·,·
Cc1ccc(C(=O)Nc2ccc(Oc3ccc(C(=O)O)c(C(=O)O)c3)cc2)cc1C,1,2,0,98*,8,10,·,·
CN1/C(=C\C=[N+](C)c2ccccc2)C(C)(C)c2ccccc21,13,56*,0,·,-50,-3,77*,-33
CCOc1cc(C=NN2CCN(Cc3ccc(C)cc3)CC2)ccc1O,·,·,·,·,·,2,·,·
C=CCNC(=O)Cn1nc(-c2ccccc2)ccc1=O,8,61*,0,6,46,-1,2,·
